# According to PubChem BioAssay AID602 (SRMLSC, 2007):
# About 35 (0.04%) of roughly 85,000 compounds were called active.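 The calls were made as follows: active = viability drop by adding the cancer drug above about 55%, with treated viability meeting a 40% cutoff (limit read from the data); inactive = the rest, inconclusive results apart.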 Shown is part of a subset that was picked to be rich in actives.
# Test: MRP1 drug-resistance reversers in H69AR cells – cell-based, doxorubicin co-treatment, primary screen (AID 602);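 as to differential viability (reversal): larger differential means the compound sensitizes cells more to doxorubicin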
# Details: CellTiter-Glo, 72 h, at 10 µM; for differential viability (reversal): stronger effect = higher value
# [1] = H69AR cells + 2 uM doxorubicin, measured here: viability with 2 uM doxorubicin, stronger effect = lower value
# [2] = H69AR cells, measured here: cytotoxicity without doxorubicin
Structure (SMILES),differential viability (reversal) (H69AR cells + 2 uM doxorubicin),viability [1],viability [2]
CCN(CC)C(=O)CN(c1cccc(OC)c1)S(=O)(=O)c1ccc(C)cc1,-12.4% (inactive),94.7%,82.3%
CCOC(=O)Cc1csc(NC(=O)CSc2nnc(-c3cccnc3)n2Cc2ccco2)n1,14.6% (inactive),85.7%,100%
COC(=O)CSc1snnc1-c1ccc(Cl)c(Cl)c1,8.05% (inactive),89.3%,97.3%
Cc1cc(NC(=O)CSc2nc(C(C)C)nc3sc4c(c23)CCC(C)C4)no1 (centres undefined),-2.83% (inactive),8.84%,6.01%
COc1ccc(CC(NC(C)=O)C(=O)N2CCN(C(=O)Nc3cccc(Cl)c3)CC2)cc1OC (centres undefined),6.8% (inactive),85%,91.8%
Cn1c(SCC(=O)C(C)(C)C)nnc1-c1ccccn1,3.29% (inactive),95%,98.3%
Cc1cccc(N2CCN(C(c3ccc(N(C)C)cc3)c3nnnn3C(C)(C)C)CC2)c1C (centres undefined),2.35% (inactive),81%,83.3%
CCOc1ccc2c(c1)C(c1ccc(C)cc1)=NNC(c1ccc(C)cc1)=N2,-43% (inactive),64%,21%
CCOC(=O)c1cnn(Cc2ccccc2Cl)c1N,4.58% (inactive),91.6%,96.2%
O=C(CSc1nnc(-c2cccnc2)n1CCc1ccccc1)NCc1ccccc1,20.9% (inactive),68.7%,89.6%
CCOC(=O)/C(C#N)=C\c1c(C)cc(C)c(COC(C)=O)c1C,5.79% (inactive),89.3%,95.1%
CCNc1nc(NC(C)C)nc(OCCOC(=O)c2ccccc2)n1,-9.76% (inactive),93.2%,83.5%
O=C(c1ccccc1Oc1ccccc1)N1CCN(c2ccc(F)cc2)CC1,4.49% (inactive),95.8%,100%
COCCCNC(=O)CN1CCN(Cc2ccccc2Cl)C1=O,11.7% (inactive),86.8%,98.5%
CC(=O)c1cccc(NC(=O)N2CCCC2C(=O)NCCc2ccccc2)c1 (centres undefined),1.66% (inactive),89.9%,91.5%
CCOc1ccc(Nc2nc(Cc3nnc(SCC(=O)c4ccc(C)cc4)o3)cs2)cc1,-4.34% (inactive),92.9%,88.6%
Cc1nnc(SCC(=O)NC2CCCC2)s1,7.72% (inactive),107%,115%
Nc1ccc(-n2nncc2-c2ccco2)cc1,59.2% (active),39.6%,98.8%
CS(=O)(=O)N(CC(O)Cn1c2ccccc2c2ccccc21)c1cccc2ccccc12 (centres undefined),-10.3% (inactive),12%,1.71%
CC(C)=C1SC(N2CCN(c3cccc(C)c3)CC2)=NC1=O,15.1% (inactive),81.8%,96.9%
O=C(NC1CCCC1)C(c1ccccn1)N(C(=O)c1csnn1)C1CCCC1 (centres undefined),0.73% (inactive),80.5%,81.2%
CCCc1nc(NCc2ccc3c(c2)OCO3)c2nnn(Cc3ccccc3Cl)c2n1,1.6% (inactive),23%,24.6%
CC1(C)COC(c2cccn2Cc2ccccc2Cl)=N1,13.1% (inactive),90.7%,104%
COc1c(F)c(F)c(C(=O)O)c(Nc2ccccc2C)c1F,3.75% (inactive),94.8%,98.5%

Structure (SMILES),differential viability (reversal) (H69AR cells + 2 uM doxorubicin),viability [1],viability [2]
Cc1ccc(SCCC(=O)OCC(=O)Nc2ncc(Cl)cc2Cl)cc1,6.94% (inactive),72.7%,79.6%
CCNCCC(=O)N1c2ccccc2Sc2ccc(NC(=O)OCC)cc21,8.86% (inactive),69.7%,78.6%
COC(=O)c1ccccc1NC(=O)CSc1nnnn1C,-8.64% (inactive),104%,95.3%
CCn1c(-c2ccoc2C)n[nH]c1=S,3.26% (inactive),86.2%,89.5%
COc1cccc(OCc2cc(/C=N/NC(=O)c3nc(Cl)c(Cl)c(N)c3Cl)ccc2OC)c1,-32.4% (inactive),52.1%,19.7%
COC(=O)C1=C(Nc2ccc(OC)cc2)C=C(C)C(C(=O)OC)C1c1ccc(C)cc1 (centres undefined),-22.3% (inactive),77.8%,55.6%
COC(=O)C1=C(Nc2ccc(C)cc2)C=C(C)C(C(=O)OC)C1c1ccc(F)cc1 (centres undefined),-31.5% (inactive),43.6%,12.1%
COC(=O)C1=C(C(=O)OC)C2(OC1c1ccc(Br)cc1)C(=O)c1ccccc1C2=O (centres undefined),12.1% (inactive),94%,106%
CC(CO)N1CCS(=O)(=O)CC1 (centres undefined),9.77% (inactive),83.8%,93.6%
CCC(C)NC(=O)c1cc(Cl)ccc1OC (centres undefined),6.89% (inactive),83.6%,90.5%
O=C1C2C3C=CC(C4CC34)C2C(=O)N1/N=C/c1ccc(-c2ccccc2[N+](=O)[O-])o1 (centres undefined),16.1% (inactive),70.3%,86.5%
CC(C)CCOc1ccc(C(=O)C[N+]2(C)CCOCC2)cc1,16.9% (inactive),86%,103%
Cc1cccn2c(=O)c(/C=C(\C#N)S(=O)(=O)c3ccc(Cl)cc3)c(N3CCC(C(N)=O)CC3)nc12,-6.85% (inactive),89%,82.2%
COc1ccc(Nc2nc(=O)[nH]nc2C)cc1,-5.85% (inactive),101%,95.5%
O=C(CN1CCCCCC1)N1c2ccccc2Sc2ccc(C(F)(F)F)cc21,-13.5% (inactive),50.3%,36.8%
Cc1nnc(SCC(=O)Nc2ncc3c(n2)CC(C)(C)CC3=O)s1,16.1% (inactive),79.2%,95.3%
CCCNC(=O)c1ccccc1NC(=O)CSCc1ccc(OC)cc1,16.1% (inactive),67.8%,83.9%
O=C(Nc1ccc(Cl)cc1)c1cc2nc(C3CC3)cc(C(F)(F)F)n2n1,10.2% (inactive),69.3%,79.5%
Cc1cc2nc(C)n(CCCNC(=O)Nc3ccccc3)c2cc1C,7.8% (inactive),83.9%,91.7%
CC1(C)CCc2nc(SCc3ccccc3)c(C#N)cc2C1,3.69% (inactive),77.7%,81.4%
CC(C)(CNC(=O)c1cc(=O)[nH]c2ccccc12)N1CCOCC1,3.32% (inactive),97.6%,101%
O=C(Nc1ccc(F)c(Cl)c1)C1CCN(S(=O)(=O)c2cccnc2)CC1,1.44% (inactive),70.3%,71.8%
CC(=O)NC1(c2cccc(F)c2)CCN(CC(=O)NC(C)C)CC1,-7.86% (inactive),90.6%,82.8%
O=C1CSC(c2cccc(F)c2)N1c1ccc(O)cc1 (centres undefined),12.3% (inactive),88.2%,101%
